Measured values published in ChEMBL document CHEMBL3433997, “St. Jude Leishmania screening dataset” (2016).

biological target: Solute carrier family 2, facilitated glucose transporter member 1 (Homo sapiens) (UniProt P11166); experiment: ST_JUDE_LEISH: Cytotoxicity at 2uM final concentration against transgenic Leishmania Mexicana promastigotes LmGLUT1 that are glucose transport deficient and complemented with the human glucose transporter GLUT1. Activity is measured by DNA content using SYBR green in vitro; type: functional
Sequence (P11166 whole entry): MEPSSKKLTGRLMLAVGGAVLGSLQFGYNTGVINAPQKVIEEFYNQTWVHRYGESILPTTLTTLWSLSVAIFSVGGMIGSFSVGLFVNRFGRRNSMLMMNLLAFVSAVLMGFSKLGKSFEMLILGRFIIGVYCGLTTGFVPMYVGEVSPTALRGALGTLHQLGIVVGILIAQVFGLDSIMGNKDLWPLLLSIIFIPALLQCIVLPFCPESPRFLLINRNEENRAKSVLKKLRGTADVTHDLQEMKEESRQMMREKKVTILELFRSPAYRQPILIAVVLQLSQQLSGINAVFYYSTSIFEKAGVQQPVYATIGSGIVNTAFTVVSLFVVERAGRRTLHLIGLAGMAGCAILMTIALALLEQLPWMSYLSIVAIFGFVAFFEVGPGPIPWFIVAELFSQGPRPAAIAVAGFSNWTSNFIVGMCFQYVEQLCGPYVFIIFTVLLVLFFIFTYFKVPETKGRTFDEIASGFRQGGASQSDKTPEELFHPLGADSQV

SMILES | inhibition
CCOCCCn1c(=N)c(C(=O)NCc2ccc(F)cc2)cc2c(=O)n3cccc(C)c3nc21 | 4.22%
O=c1cc(NCCCNCc2ccc(C(F)(F)F)c(F)c2)[nH]c2ccccc12 | 0.24%
CC(C)NC(=O)c1cccc(-c2ccc(OCCN3CCCC3c3cc4ccccc4[nH]3)cc2)c1 (stereo not given) | 1.77%
CC(C)CSc1cc(C(=O)Nc2cc(Cl)ccc2O)ccn1 | -0.74%
CC(CN(C)C)C(=O)Nc1cccc(-c2ccc(-c3nc4ccccc4[nH]3)cc2)c1 (stereo not given) | 12.2%
O=C(Nc1ccc(OC2CCN(Cc3ccc(F)cc3)CC2)c(Cl)c1)c1ccco1 | 1.06%
Cc1ccc(Cn2nc(Cl)c(N3CCNCC3)cc2=O)cc1NC(=O)Nc1ccc(-c2ccccc2)cc1 | 1.36%
CCc1cn(CCc2ccccc2)c2ccc(C(=O)N[C@@H](Cc3ccccc3)[C@H](O)CNC(C)(C)CCCC(C)C)cc12 | -1.76%
CCNc1cc(C(=O)N[C@@H](Cc2ccccc2)[C@H](O)CNC2(CC)CC2)cc(N2CCCCS2(=O)=O)c1 | -3.85%
COc1cc(O)c2c(=O)c(OC)c(-c3cccc(Cl)c3OC3O[C@H](CO)[C@@H](O)[C@H](O)[C@H]3O)oc2c1OC (stereo not given in full) | 5.21%
CCCCN1CCN(CCCCNc2c3ccccc3nc3ccccc23)CC1 | 36.8%
COc1ccc(Nc2ncc3c(-c4cccc(NC(=O)Cc5cccc(F)c5)c4)c[nH]c3n2)cc1OC | 5.69%
Cc1nc(N)nc(N)c1C#CC1CCCC1 | 5.81%
COc1ccc(CC(C)CON2C(N)=NC(N)=NC2(C)C)cc1 (stereo not given) | 4.07%
CN(C)c1ccc(-c2csc(C(=O)NCC3CCN(CCC(C)(C)C)C3)c2)cc1 (stereo not given) | -0.84%
CN(C)c1ccc(-c2csc(C(=O)NC3CCN(Cc4ccc(C(C)(C)C)cc4)C3)c2)cc1 (stereo not given) | 5.6%
N#Cc1ccc(-c2ccc(C(=O)NCCCCN3CCC(c4ccc5c(c4OCC(N)=O)CCCC5)CC3)nc2)cc1 | 3.35%
c1ccc(-c2csc(Nc3nc4cc5c(cc4s3)OCO5)n2)nc1 | 0.62%
Cc1cc(N[C@@H](Cc2ccccc2)C(=O)NCc2cccc(F)c2)nc(NCCc2ccccc2)n1 | 5.82%
Cn1c(CN2CCC(N3CCc4cc(NC(=O)c5ccco5)ccc43)C2)cc2ccccc21 (stereo not given) | 5.51%

SMILES | inhibition
O=C(c1ccc(Cl)cc1Cl)N1CCCC(C(F)(F)F)C1 (stereo not given) | 8.69%
Cc1oc(-c2ccccc2)nc1CCOc1ccc(C[C@H](Nc2ccccc2C(=O)c2ccccc2)C(=O)NCc2ccccn2)cc1 | 4.4%
N=C(N)c1ccc(NCc2cccc(C(=O)O)c2)cc1 | 1.02%
CC[C@H](C)CNC(=O)c1ccnc(-c2ccc(CN3CCC(N4CCCC4)CC3)cc2)c1 | 1.51%
CNc1ccc(CNCc2ccc(-c3ccc(-c4nc5cc(C(F)(F)F)ccc5[nH]4)cc3)cc2)cc1 | 0.54%
CN1CCCC1CCNc1ncc2c(-c3ccc(NC(=O)Nc4cc(C(F)(F)F)ccc4F)c(F)c3)nn(C)c2n1 (stereo not given) | -1.71%
Cc1cccc2nc(-c3ccc(-c4cccc(CNCCCN5CCCC5=O)c4)s3)[nH]c12 | 3.74%
O=c1cc(NCCCNCc2cccc(SC(F)(F)F)c2)[nH]c2ccccc12 | 3.33%
CCN(CC)CCN(Cc1ccc(-c2ccc(C(F)(F)F)cc2)cc1)C(=O)Cn1c(CCc2cccc(F)c2F)cc(=O)c(C)c1C | 11.5%
Cc1cc(NCCc2ccccc2)nc(NC(=N)Nc2cccc(Cl)c2)n1 | -0.54%
N=C(N)NC(=O)Nc1ccc(Cl)c(C(F)(F)F)c1 | 1.17%
O=C(NC1CC1)c1ccc(Cn2c(SCc3cccc(Cl)c3)nc3ccccc3c2=O)cc1 | 0.42%
COc1cc(OC)c(OC)cc1CN1CCC2(CC1)CN(Cc1ccc(Cl)c(Cl)c1)C(=O)O2 | 10.3%
COc1cc(CCOc2c(C)nc(N)nc2N)cc(OC)c1OC | -0.69%
CC(=O)Nc1ccc(OCCCN(Cc2ccccc2OC(F)(F)F)c2ccc(C(F)(F)F)c(C#N)c2)c(Cl)c1 | 2.37%
O=C(C=Cc1ccc(Cl)c(Cl)c1)NC1CCN(CCc2ccccc2)CC1 | 0.9%
COc1ccc2nccc(N3CCCN(CCNS(=O)(=O)c4ccc5c(c4)NC(=O)CS5)CC3)c2n1 | 0.19%
COC(=O)c1cccc(C#CCCOCCCCCCNC[C@H](O)c2cc(Cl)c(N)c(Cl)c2)c1 | 2.64%
CCNc1cc(C)nc(Nc2ccc(NC(=O)Cc3ccc(OC)cc3)cc2)n1 | 10.8%
c1cc(CNc2ncc(-c3ccsc3)c(-c3nccs3)n2)ccn1 | 7.08%

biological target: Hexose transporter 1 (Plasmodium falciparum) (UniProt O97467); experiment: ST_JUDE_LEISH: Cytotoxicity at 2uM final concentration against transgenic Leishmania Mexicana promastigotes LmPfHT that are glucose transport deficient and complemented with the Plasmodium falciparum hexose transporter. Activity is measured by DNA content using SYBR green in vitro; type: functional

SMILES | inhibition
CCOCCCn1c(=N)c(C(=O)NCc2ccc(F)cc2)cc2c(=O)n3cccc(C)c3nc21 | 10.1%
O=c1cc(NCCCNCc2ccc(C(F)(F)F)c(F)c2)[nH]c2ccccc12 | 0.58%
CC(C)NC(=O)c1cccc(-c2ccc(OCCN3CCCC3c3cc4ccccc4[nH]3)cc2)c1 (stereo not given) | 3.47%
CC(C)CSc1cc(C(=O)Nc2cc(Cl)ccc2O)ccn1 | -0.12%
CC(CN(C)C)C(=O)Nc1cccc(-c2ccc(-c3nc4ccccc4[nH]3)cc2)c1 (stereo not given) | 9.79%
O=C(Nc1ccc(OC2CCN(Cc3ccc(F)cc3)CC2)c(Cl)c1)c1ccco1 | 1.1%
Cc1ccc(Cn2nc(Cl)c(N3CCNCC3)cc2=O)cc1NC(=O)Nc1ccc(-c2ccccc2)cc1 | 5.15%
CCc1cn(CCc2ccccc2)c2ccc(C(=O)N[C@@H](Cc3ccccc3)[C@H](O)CNC(C)(C)CCCC(C)C)cc12 | -1.07%
CCNc1cc(C(=O)N[C@@H](Cc2ccccc2)[C@H](O)CNC2(CC)CC2)cc(N2CCCCS2(=O)=O)c1 | 2.01%
COc1cc(O)c2c(=O)c(OC)c(-c3cccc(Cl)c3OC3O[C@H](CO)[C@@H](O)[C@H](O)[C@H]3O)oc2c1OC (stereo not given in full) | 4.48%
CCCCN1CCN(CCCCNc2c3ccccc3nc3ccccc23)CC1 | 43.1%
COc1ccc(Nc2ncc3c(-c4cccc(NC(=O)Cc5cccc(F)c5)c4)c[nH]c3n2)cc1OC | 3.23%
Cc1nc(N)nc(N)c1C#CC1CCCC1 | 6.82%
COc1ccc(CC(C)CON2C(N)=NC(N)=NC2(C)C)cc1 (stereo not given) | 4.35%
CN(C)c1ccc(-c2csc(C(=O)NCC3CCN(CCC(C)(C)C)C3)c2)cc1 (stereo not given) | -0.06%
CN(C)c1ccc(-c2csc(C(=O)NC3CCN(Cc4ccc(C(C)(C)C)cc4)C3)c2)cc1 (stereo not given) | 5.58%
N#Cc1ccc(-c2ccc(C(=O)NCCCCN3CCC(c4ccc5c(c4OCC(N)=O)CCCC5)CC3)nc2)cc1 | 0.86%
c1ccc(-c2csc(Nc3nc4cc5c(cc4s3)OCO5)n2)nc1 | 0.83%
Cc1cc(N[C@@H](Cc2ccccc2)C(=O)NCc2cccc(F)c2)nc(NCCc2ccccc2)n1 | 4.21%
Cn1c(CN2CCC(N3CCc4cc(NC(=O)c5ccco5)ccc43)C2)cc2ccccc21 (stereo not given) | 4.84%

SMILES | inhibition
O=C(c1ccc(Cl)cc1Cl)N1CCCC(C(F)(F)F)C1 (stereo not given) | 11.4%
Cc1oc(-c2ccccc2)nc1CCOc1ccc(C[C@H](Nc2ccccc2C(=O)c2ccccc2)C(=O)NCc2ccccn2)cc1 | 4.88%
N=C(N)c1ccc(NCc2cccc(C(=O)O)c2)cc1 | 1.06%
CC[C@H](C)CNC(=O)c1ccnc(-c2ccc(CN3CCC(N4CCCC4)CC3)cc2)c1 | 0.38%
CNc1ccc(CNCc2ccc(-c3ccc(-c4nc5cc(C(F)(F)F)ccc5[nH]4)cc3)cc2)cc1 | -1.86%
CN1CCCC1CCNc1ncc2c(-c3ccc(NC(=O)Nc4cc(C(F)(F)F)ccc4F)c(F)c3)nn(C)c2n1 (stereo not given) | 0.21%
Cc1cccc2nc(-c3ccc(-c4cccc(CNCCCN5CCCC5=O)c4)s3)[nH]c12 | 2.33%
O=c1cc(NCCCNCc2cccc(SC(F)(F)F)c2)[nH]c2ccccc12 | 3.61%
CCN(CC)CCN(Cc1ccc(-c2ccc(C(F)(F)F)cc2)cc1)C(=O)Cn1c(CCc2cccc(F)c2F)cc(=O)c(C)c1C | 8.35%
Cc1cc(NCCc2ccccc2)nc(NC(=N)Nc2cccc(Cl)c2)n1 | 1.42%
N=C(N)NC(=O)Nc1ccc(Cl)c(C(F)(F)F)c1 | 2.97%
O=C(NC1CC1)c1ccc(Cn2c(SCc3cccc(Cl)c3)nc3ccccc3c2=O)cc1 | -0.54%
COc1cc(OC)c(OC)cc1CN1CCC2(CC1)CN(Cc1ccc(Cl)c(Cl)c1)C(=O)O2 | 9.41%
COc1cc(CCOc2c(C)nc(N)nc2N)cc(OC)c1OC | 0.7%
CC(=O)Nc1ccc(OCCCN(Cc2ccccc2OC(F)(F)F)c2ccc(C(F)(F)F)c(C#N)c2)c(Cl)c1 | -1.13%
O=C(C=Cc1ccc(Cl)c(Cl)c1)NC1CCN(CCc2ccccc2)CC1 | 1.06%
COc1ccc2nccc(N3CCCN(CCNS(=O)(=O)c4ccc5c(c4)NC(=O)CS5)CC3)c2n1 | 1%
COC(=O)c1cccc(C#CCCOCCCCCCNC[C@H](O)c2cc(Cl)c(N)c(Cl)c2)c1 | 0.28%
CCNc1cc(C)nc(Nc2ccc(NC(=O)Cc3ccc(OC)cc3)cc2)n1 | 10.1%
c1cc(CNc2ncc(-c3ccsc3)c(-c3nccs3)n2)ccn1 | 9.37%
